# Bioassay records deposited in PubChem BioAssay by National Center for Advancing Translational Sciences (NCATS).
# HCV inhibitor: blocks hepatitis C virus | AID 651820 | Huh7.5.1 HCVcc-Cre infection, luciferase reporter, 44 h | Potency, µM (series often up to 41.8 µM), inactives show at the top dose activity change, negative = inhibition, most hits filed as inhibitors | 340,000 compounds, 3.4% hits; note: potency is the fitted concentration of half-maximal effect
#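 Antiviral activity was scored by luciferase reporter output from cells infected with HCVcc-Cre (~0.5 moi) in presence of compound, 44 h infection period, cells seeded 1,000/well 4 h prior.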
# Pf growth 96h: P. falciparum growth inhibition at 96 hours. P. falciparum luciferase reporter growth, 96 h. Potency, µM (titrated, usually from 28.7 µM), inactives show top-dose activity change, negative = inhibition, actives largely listed as inhibitors. 320,000 compounds, 6.9% hits; note: potency is the fitted concentration of half-maximal effect
#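 Two parasite generations (96 h, 37 C, 5% CO2) of compound exposure in infected erythrocytes (0.05% parasitemia, 2% hematocrit). Luciferase-reporter P. falciparum; decreased luminescence indicates inhibited growth, aimed at apicoplast-acting delayed death.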
# Pf growth 48h: inhibits P. falciparum growth in the first generation, 48 h | P. falciparum luciferase growth in erythrocytes, 48 h | Potency, µM (highest dose often 28.7 µM), without a hit: top-dose activity change, negative = inhibition, usual class: inhibitors | 310,000 compounds, 5.9% hits; note: potency is the fitted concentration of half-maximal effect
#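 Luminescence readout; reporter = integrated firefly luciferase in P. falciparum. RBC culture at 2% hematocrit, 0.1% parasitemia final, 37 C/5% CO2; decreased signal taken as growth inhibition.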
# HCMV antiviral: blocks human cytomegalovirus replication | AID 1259415 | activity change, negative = inhibition, % at 57.5 µM | HFF cells, HCMV-luciferase reporter, 72 h; active compounds read low | 410,000 compounds, 4.5% hits; in the data active = activity change below about -60%; inconclusive = no clear call, values can overlap the other calls; inactive = above about -39%
#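 Luciferase read-out from HCMV-luciferase-infected HFFs (MOI 1 PFU/cell) 72 h post infection at 37C; compounds added after 16 h cell attachment; activity normalized between buffer-only basal and Salinomycin (10uM) inhibitor controls.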
# Starred values were filed as active, the others as inactive; ? = inconclusive; . = no result given; ! = not active in a repeat. An excerpt weighted towards active compounds, which were near 13% of everything screened. Unless noted, calls come from the whole dose curve; as a rule, active = well fitted inhibition curve with a large enough effect; inconclusive = small, poorly fitted or top-dose-only effect, or another doubt; inactive = no such curve, though single readings can be large or run the other way. % is set by controls: 0 for no effect and ±100 for the full control effect.
SMILES,HCV inhibitor,Pf growth 96h,Pf growth 48h,HCMV antiviral
CC(C(=O)NC1CCCC1)n1c(C2CCCC2)nc2ccccc21 (configuration not stated),.,.,.,-8
Clc1ccc(CC[C@H](Cn2ccnc2)Sc2c(Cl)cccc2Cl)cc1,.,2µM*,5.7µM*,.
O=C(NCCSc1c[nH]c2ccccc12)c1ccccc1Cl,.,.,.,3
CCOC(=O)C(=O)N1CCN(c2nc(-c3ccc(Cl)cc3)cs2)CC1,1%,4.7µM*,13%,-26
O=C(O)c1ccccc1-c1ccc(C(F)(F)F)cc1,.,-5%,-14%,.
Cc1ccc(NC2=Nc3ccccc3N3C2=Nc2c(c(C)nn2-c2ccccc2)C3c2ccc(O)c(O)c2)cc1 (configuration not stated),-72%,?,?,-64*
COc1ccc2o/c(=N\O)c(C(=O)Nc3ccccc3OC)cc2c1,6%,.,23%,11
CC1Oc2ccccc2N(CC(=O)N2CCCc3ccccc32)C1=O (configuration not stated),18%,9.3µM*,-21%,79
COc1ccc(C2NC(=O)NC(c3ccccc3)=C2c2nc3ccccc3s2)cc1 (configuration not stated),-12%,.,?,-8
Cc1ccc(NC(=O)CNC(=O)Cn2c(C)cc3ccccc3c2=O)cc1F,.,.,.,13
COCCCC/C(=N\OCCN)c1ccc(C(F)(F)F)cc1,16µM*!,12µM*!,?,19
Cc1ccc(S(=O)(=O)NCc2ccccc2Br)cc1,.,.,.,-13
Cc1ccc2[nH]c(C(F)(F)F)cc(=O)c2c1,9%,-5%,-8%,-73*
COC(=O)C1=C(c2cccc(OCc3ccccc3)c2)C[C@@H]2CC[C@H]1N2C(=O)NCc1ccc(N(C)C)cc1,13µM*,?,8.3µM*,-19
COC(=O)C1=C(c2ccc(-c3ccccc3)c(F)c2)C[C@@H]2CC[C@H]1N2C(=O)NCCOc1ccc(OC)cc1,?,?,7.4µM*,67
Cc1ccc2c(c1)c(=O)c1ccccc1n2CCCC(=O)Nc1ccc(F)cc1F,.,.,.,4
O=C(Cc1ccccc1Cl)Nc1cc(S(=O)(=O)N2CCOCC2)ccc1N1CCOCC1,1%,10µM*,?,-16
COc1ccc(N=c2cc(-c3ccc(OC)cc3)oc3ccccc23)cc1,?,-100%,?,?
COc1cc(C(=O)Nc2ccc(C(=O)O)cc2)ccc1OC(C)=O,9%,2.3µM*,21%,?
O=c1ccn(C2OC(COP(=O)(O)OC3C(CO)OC(n4ccc(=O)[nH]c4=O)C3O)C(O)C2O)c(=O)[nH]1 (configuration not stated),.,-13%,-4%,.
O=C1C=CN(S(=O)(=O)c2ccc(Cl)cc2)C(c2cccs2)C1 (configuration not stated),.,.,.,25
O=C(COc1ccc(F)cc1)Nc1ccccc1C(=O)OCc1cc(=O)n2nc(C3CC3)sc2n1,.,.,.,30
Cc1ccc(CNC(=O)Cn2c(=O)n(Cc3ccc(F)cc3)c(=O)c3sc4ccccc4c32)cc1,.,.,.,-65*
CC(CS(=O)(=O)c1ccccc1[N+](=O)[O-])N1CCOCC1 (configuration not stated),32%,19%,12µM*,-81*
COc1cccc(NC(=O)c2ccc(N3C(=O)C4CC=CCC4C3=O)cc2)c1 (configuration not stated),?,.,.,15
SMILES,HCV inhibitor,Pf growth 96h,Pf growth 48h,HCMV antiviral
CN(CC(=O)NCC1CCCCC1)S(=O)(=O)c1ccc(F)cc1,-2%,0%,19%,-63*
COc1ccc(CC(C)NCCC(c2ccccc2)c2ccccc2)cc1 (configuration not stated),?,10µM*,?,2
O=C(Nc1ccccc1C(=O)OCc1cc(=O)n2nc(C3CC3)sc2n1)c1cccc(Cl)c1,.,.,.,23
CCOC(=O)c1ccc(-c2c(-c3ccccc3OC)sc3cc4c(cc23)OCO4)cc1F,3%,?,1.9µM*,26
CCOC(=O)CC1(C)Oc2ccccc2N1S(=O)(=O)c1ccc(C)cc1 (configuration not stated),.,.,.,-17
COc1cc(OC)c(OC)cc1CN1CCCC(C(=O)c2ccccc2SC)C1 (configuration not stated),-1%,3.7µM*,-7%,-11
CC(=O)Nc1ccc(OC(=O)c2cc3cc(Br)cc(Br)c3oc2=O)cc1,-5%,13%,-18%,-28
COc1cc2nc(NCCc3ccccc3)n3nc(-c4cccnc4)nc3c2cc1OC,.,.,.,9
Cc1ccc(C2CC(C(F)(F)F)n3nc(C(=O)NCc4c(C)nn(C)c4C)c(Cl)c3N2)cc1 (configuration not stated),8.9µM*,139%,?,?
Cc1ccc(OCCn2cc(C(=O)C3CCCCC3)c3ccccc32)cc1,.,.,.,-101*
O=C(Cc1c(F)cccc1Cl)Nc1cc(S(=O)(=O)N2CCCCC2)ccc1N1CCOCC1,-14%,?,12µM*,-1
CCOc1ccc(Nc2c3ccccc3nc3ccccc23)cc1,4µM*,2.1µM*,2.9µM*,-81*
CC(=O)Nc1ccc(NC(=O)C2CCCN2C(=O)Nc2ccccc2[N+](=O)[O-])cc1 (configuration not stated),2%,18%,8%,2
O=C(Oc1c(CN2CCOCC2)cc(Cl)c2cccnc12)c1ccccc1,?,?,?,-96*
CC(C)c1ccc(S(=O)(=O)c2nnn3c2nc(NCCc2ccccc2)c2sccc23)cc1,.,.,.,10
CC(NC(=O)c1ccc([N+](=O)[O-])o1)C12CC3CC(CC(C3)C1)C2 (configuration not stated),-26%,29%,6.6µM*,?
COc1cccc(CSc2nc3n(n2)C(CC(C)C)C(C(=O)Nc2ccccc2OC)=C(C)N3)c1 (configuration not stated),.,.,.,-70*
COC(=O)C1=C(c2ccc(S(C)(=O)=O)cc2)C[C@@H]2CC[C@H]1N2C(=O)NCc1ccc(F)cc1,?,.,.,-63*
Cc1cc(C)cc(NC(=O)c2ccc3c(c2)nnn3C2CCCC2)c1,.,.,.,-19
Nc1sccc1C(=O)NCc1ccccc1,.,.,.,-30
COc1cccc(-c2nnc(SC(C(=O)c3c[nH]c4ccccc34)c3ccccc3)n2C)c1 (configuration not stated),?,13µM*,13µM*,-28
Cc1cc(C(=O)N2CCCC(C(=O)c3cccc(C(F)(F)F)c3)C2)n[nH]1 (configuration not stated),?,-16%,?,-35
CCOc1ccc(CCNC(=O)CCCc2nnc3n(CC)c(=O)c4sccc4n23)cc1OCC,.,.,.,-7
CCc1cnc2c(c1SCC(=O)c1ccc(OC)cc1)c(=O)n(C)c(=O)n2C,.,.,.,-6
Cc1ccc(-c2nn(-c3ccccc3)cc2C=C2C(=O)CC(C)(C)CC2=O)cc1,-23%,?,28%,121
CCc1ccccc1NC(=O)CN1C(=O)c2cccnc2Oc2ccc(Cl)cc21,.,.,.,0
CCCCNc1cccc2c1S(=O)(=O)N[C@H](C)CO2,.,.,.,50
Nc1nc(-c2ccccc2)nc(-c2ccccc2O)n1,?,.,.,76
COC(=O)[C@@H]1[C@@H](CO)[C@@H]2Cn3c(ccc(Br)c3=O)[C@H]1N2C(=O)c1ccncc1,.,.,.,-3
O=C(NC(=S)Nc1cc(Cl)ccc1O)c1cccc(Br)c1,11µM*,3.3µM*,?,?
